“And” between values parts separate entries of the source, which are not always exact repeats. Equal entries are not always repeated. Results filed as inconclusive are left out. For part of these data: Results with a measured potency or affinity are listed apart. The source made the active and inactive calls. Unless noted, the rule behind the calls is not given here.
Experiments:
[1] = qHTS assay for cell viability of HEK293 cells (AID 743288; active = well fitted cell-killing curve with a large enough effect; note: nearly all actives have a fitted effect of over 50% in size; note: potency is the fitted concentration of half-maximal effect; for max response: % is set by controls: 0 for no effect and ±100 for the full control effect); settings: ATP luminescence (CellTiter-Glo), 18 h; max response: active compounds read low
Outline: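 Quantitative high-throughput screen: compounds were pinned onto parental HEK293 cells (2,000 per well) after a minimum 5 h settling at 37 C, incubated 18 h at 37 C, and intracellular ATP measured by luciferase luminescence.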

[2] = qHTS assay for cell viability of the p53RE-bla HCT-116 cell line (AID 743292; active = well fitted cell-killing curve with a large enough effect; note: nearly all actives have a fitted effect of over 55% in size; note: potency is the fitted concentration of half-maximal effect)
Outline: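 ATP-based luminescent viability (CellTiter-Glo, 30 min RT) after 16 h compound treatment at 37 C of p53RE-bla HCT-116 cells, seeded at 4,000 cells/well and rested 5 h before dosing.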

[3] = Ebola virus entry assay, ratio channel
[4] = Ebola virus entry assay, green channel fluorescence
[5] = Ebola virus entry assay, reporter ratio channel; Channel type: primary
[6] = Ebola virus entry assay, blue channel (ratio component)

CCOP(=O)(NC(C)C)Oc1ccc(SC)c(C)c1 (stereo unspecified)
inactive: max response [1] -28.9% and -13.9% | Potency [2] | outcome [3] | outcome [4] | outcome [5] | outcome [6]

Nc1ccc(N=Nc2ccccc2)cc1
inactive: max response [1] -0.712% | Potency [2] | outcome [3] | outcome [4] | outcome [5]

CCCCC(CC)COC(=O)c1ccccc1C(=O)OCC(CC)CCCC (stereo unspecified)
inactive: max response [1] -14% and -11% | Potency [2] | outcome [3] | outcome [4] | outcome [5] | outcome [6]

C1=CC2C3C=CC(C3)C2C1 (stereo unspecified)
inactive: outcome [3] | outcome [4] | outcome [5] | outcome [6]

Nc1ccc(S(=O)(=O)Nc2ccccc2)cc1
inactive: outcome [4] | outcome [5] | outcome [6]

C[C@@H]1CN(c2c(F)c(N)c3c(=O)c(C(=O)O)cn(C4CC4)c3c2F)C[C@H](C)N1
inactive: outcome [4] | outcome [5] | outcome [6]

CC(=O)Oc1ccccc1C(=O)O
inactive: outcome [4] | outcome [5] | outcome [6]

O=C(Oc1ccccc1)c1cccc(C(=O)Oc2ccccc2)c1
inactive: outcome [4] | outcome [5] | outcome [6]

CCCN(CCC)c1c([N+](=O)[O-])cc(S(N)(=O)=O)cc1[N+](=O)[O-]
active: AC50 [3] 8.91 µM | AC50 [5] 8.91 µM
inactive: max response [1] -4.88% | Potency [2]

CN1C(=O)CC[C@H]1c1cccnc1
inactive: outcome [4] | outcome [5] | outcome [6]

CCOC(=O)C(=O)CCCCCCl
inactive: outcome [4] | outcome [5] | outcome [6]

NCCCC(N)(C(=O)O)C(F)F (stereo unspecified)
inactive: outcome [4] | outcome [5] | outcome [6]

CC(=O)[O][Hg][c]1ccccc1
active: Potency [1] 7.08 µM and 22.4 µM | Potency [2] 8.91 µM and 10 µM | AC50 [3] 4.47 µM | AC50 [5] 4.47 µM

CCN(CC)CCc1nc(-c2ccccc2)no1
inactive: outcome [4] | outcome [5] | outcome [6]

CCCCOC(=O)c1ccccc1C(=O)OCc1ccccc1
inactive: max response [1] -13.6% and -13.5% | Potency [2] | outcome [3] | outcome [5] | outcome [6]

COc1ccccc1N1CCN(CC(O)COc2cc(OC)c(OC)c(OC)c2)CC1 (stereo unspecified)
inactive: outcome [4] | outcome [5] | outcome [6]

Nc1cccc2c(N)cccc12
active: AC50 [5] 35.5 µM
inactive: outcome [3]

CC(C)CCCC(C)CCCC(C)CCCCC(C)CCCC(C)CCCC(C)C (stereo unspecified)
inactive: outcome [4] | outcome [5] | outcome [6]

O=C(Nc1cccc(C2=NCCN2)c1)Nc1cccc(C2=NCCN2)c1
inactive: outcome [4] | outcome [5] | outcome [6]

CN1Cc2cc(C(=O)N3CCC(C4CCNCC4)CC3)ccc2N[C@@H](CC(=O)O)C1=O
inactive: outcome [4] | outcome [5] | outcome [6]

C#CC(C)(CC)OC(=O)c1ccccc1C(=O)O (stereo unspecified)
inactive: outcome [4] | outcome [5] | outcome [6]

CCOC(=O)c1c(C)n(C)c2ccc(O)cc12
inactive: outcome [4] | outcome [5] | outcome [6]

Nc1c(Cl)c(Cl)c(Cl)c(Cl)c1Cl
inactive: max response [1] -4.75% | Potency [2] | outcome [3] | outcome [5] | outcome [6]

CCCCCCCCCCCCCC[N+](C)(C)C
active: AC50 [3] 25.1 µM | AC50 [5] 25.1 µM

O=C1C(I)=CC(=C(c2cc(I)c(O)c(I)c2)c2ccccc2C(=O)O)C=C1I
inactive: outcome [4] | outcome [5] | outcome [6]

OCCCc1ccccc1
inactive: outcome [4] | outcome [5] | outcome [6]

CCCCCCCCOc1ccc(C(=O)c2ccccc2)c(O)c1
inactive: outcome [4] | outcome [5] | outcome [6]

c1ccc2[nH]ccc2c1
inactive: outcome [4] | outcome [5] | outcome [6]

CCOC(=O)c1cccnc1
inactive: outcome [4] | outcome [5] | outcome [6]

Nc1nc2ccc([N+](=O)[O-])cc2s1
inactive: outcome [3] | outcome [5]

COc1c(N2CCNC(C)C2)c(F)cc2c(=O)c(C(=O)O)cn(C3CC3)c12 (stereo unspecified)
inactive: outcome [4] | outcome [5] | outcome [6]

CN(C)c1ccc(N=NS(=O)(=O)O)cc1
inactive: outcome [3] | outcome [5]

CN(C(=O)C(Cl)Cl)c1ccc(OC(=O)c2ccco2)cc1
inactive: outcome [4] | outcome [5] | outcome [6]

O=S(=O)(O)C(F)(F)C(F)(F)C(F)(F)C(F)(F)F
inactive: max response [1] -11.1% and -18% | Potency [2] | outcome [3] | outcome [5]

CC(=O)N[C@@H](Cc1ccc(O)cc1)C(=O)O
inactive: outcome [4] | outcome [5] | outcome [6]

Cn1c(NCCN(CCO)CCCc2ccc([N+](=O)[O-])cc2)cc(=O)n(C)c1=O
inactive: outcome [4] | outcome [5] | outcome [6]

S=C(SSC(=S)N1CCCCC1)N1CCCCC1
inactive: outcome [4] | outcome [5] | outcome [6]

CCn1cc(C(=O)O)c(=O)c2cc3c(cc21)OCO3
inactive: outcome [4] | outcome [5] | outcome [6]

Source: PubChem BioAssay (NCATS)
